PubChem BioAssay AID1851 (National Center for Advancing Translational Sciences (NCATS), 2009)
In all, about 16,000 compounds went through this assay and about 2,600 (16%) were called active. Not shown: some 20% with an inconclusive outcome. The call rests on the fitted dose curve; in most records, active means well fitted curve in the direction sought with a large enough effect; inconclusive means small, poorly fitted or top-dose-only effect, or effect the other way; inactive means no such curve, though single readings can be large or run the other way. Only a sample is shown.

What follows are compounds tested against Cytochrome P450 2D6 (Homo sapiens) (UniProt P10635) (assay: Cytochrome panel assay with activity outcomes). Settings: recombinant CYP, pro-luciferin dealkylation, luminescence, p450-cyp2d6; series mostly up to 57.1 µM; activity, negative = inhibition: at the top concentration.
On the % scale 0 is the no-effect control and ±100 the full control effect.

Chain of Cytochrome P450 2D6 (Homo sapiens) (P10635 whole entry, looked up): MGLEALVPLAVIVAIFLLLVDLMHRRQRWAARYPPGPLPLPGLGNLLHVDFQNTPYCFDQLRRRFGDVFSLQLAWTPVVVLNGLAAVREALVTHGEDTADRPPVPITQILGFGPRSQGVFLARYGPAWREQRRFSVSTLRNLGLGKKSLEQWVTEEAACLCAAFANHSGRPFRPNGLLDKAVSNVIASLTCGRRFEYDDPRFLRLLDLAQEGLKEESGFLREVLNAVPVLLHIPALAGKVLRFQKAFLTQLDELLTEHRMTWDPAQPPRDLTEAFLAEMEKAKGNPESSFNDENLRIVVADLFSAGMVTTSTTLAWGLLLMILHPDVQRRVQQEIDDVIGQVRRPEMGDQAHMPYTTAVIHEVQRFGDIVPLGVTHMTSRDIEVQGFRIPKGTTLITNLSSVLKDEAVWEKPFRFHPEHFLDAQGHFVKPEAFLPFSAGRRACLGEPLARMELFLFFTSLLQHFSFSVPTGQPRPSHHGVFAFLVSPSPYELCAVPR

AC50, active:
Cc1onc(-c2c(Cl)cccc2Cl)c1C(=O)Nc1ccc2c(c1)OCO2 7.08 µM
O=S(=O)(Nc1ccc(Cc2ccncc2)cc1)c1cccs1 0.355 µM
c1ccc(CNc2ncncc2-c2ccoc2)cc1 20 µM
COC(=O)[C@@]1(Cc2ccc(F)cc2)[C@H]2c3cc(C(=O)N(C)C)n(Cc4c(CO)[nH]cc(C)c4=O)c3C[C@H]2CN1C(=O)c1ccccc1 15.8 µM
CN(C)Cc1ccccc1-c1ccc2ncnc(N(C)Cc3ccco3)c2c1 2 µM
O=C(N/C(=C/c1ccc(Br)cc1)c1nc2ccccc2[nH]1)c1ccco1 12.6 µM
O=c1[nH]c2ccccc2n1CCCN1CCN(C(c2ccccc2)c2ccccc2)CC1 0.794 µM
COc1ccccc1-c1cncnc1NCc1ccccc1 15.8 µM
COC(=O)c1c(NC(C)=O)sc(Cc2ccccc2)c1C 25.1 µM
O=C(CNC(=O)c1cccs1)NCC(=O)OCc1ccc(Cl)cc1Cl 3.55 µM
C/C(=C\c1ccco1)C1C(C#N)=C(N)Oc2n[nH]c(-c3ccccc3)c21 (stereo unspecified) 31.6 µM

AC50, inactive:
O=C(NCc1cccnc1)C1COc2ccccc2O1 (stereo unspecified)
CC(C)N(CCNC(=O)C1CCN(S(=O)(=O)N2CCOCC2)CC1)Cc1ccccc1

activity, negative = inhibition, inactive:
C=CCSc1ncccc1C(=O)NCc1ccc(C)cc1 -19.5%
Cc1n[nH]c(C)c1N=Nc1cc(Cl)ccc1Cl -10.6%
COc1cccc(C(C#N)N2N=C(C)CC2(C)C)c1O (stereo unspecified) -3.53%
COc1cc(/C=N\Nc2ccc([N+](=O)[O-])cc2)ccc1OCC(=O)Nc1ccc(C)c(C)c1 -6.34%
COC(=O)c1ccccc1NC(=O)c1ccc(Cn2cc(Cl)cn2)o1 -0.222%
O=C(Nc1ccccc1C(=O)NCC1CCCO1)c1ccc(Cl)cc1Cl (stereo unspecified) -8.86%
Cc1nn2c(NCC(C)C)c3c(nc2c1-c1ccccc1)CCC3 -26.8%
N#C[C@H]1CN[C@H](N)N[C@@H]1N 8.31% [at 11.4 µM]
CCOC(=O)n1c(=O)n(Cc2c(Cl)cccc2Cl)c2ccccc21 -12.5%
Cc1cc(=O)oc(C)c1C(=O)N1CCCCC1 15.6%
CCOc1ccccc1/C=C(\C#N)C(N)=O 1.77% [at 11.4 µM]
O=C(c1ccc2ncsc2c1)N1CCN(c2ccc(O)cc2)CC1 4.08%
CCOC(=O)c1ccc(NC(=O)CC2NCCNC2=O)cc1 (stereo unspecified) 20.7%
COc1ccc(-c2cc(C(F)(F)F)nc(N3CCOCC3)n2)cc1OC -9.69%
Cn1cc(/C=C2/SC(=O)N(CC(=O)Nc3ccc4c(c3)OCO4)C2=O)c2ccccc21 -6.65%
Cc1ccccc1OCC(=O)NC(=S)Nc1ccc(N2CCOCC2)c(Cl)c1 -1.79%
N=C(N)SCC(=O)O -6.02% [at 11.4 µM]
CCc1nnc(NC(=O)CCC(=O)N2CCN(c3ccccn3)CC2)s1 18.4%
COc1ccc(-c2nc3cnc(Nc4cccc(OC)c4)nc3n(CCC#N)c2=O)cc1 0.405%
COc1ccc(Cc2nc3ccc(S(=O)(=O)N4CCOCC4)cc3[nH]2)cc1OC -0.602%
O=C(c1cc(Br)ccc1O)c1cc(Br)ccc1O -11.4% [at 11.4 µM]
Cn1cc(-c2nc3cncnc3n(CCN)c2=O)c2ccccc21 -6.64%
O=C(Nc1cccc(F)c1)N1CCCC2(CCN(C(=O)c3cc(C(F)(F)F)cc(C(F)(F)F)c3)CC2)C1 -4.07%
Cc1ccc(S(=O)(=O)NC(=O)OC23COCN2COC3)cc1 18.1% [at 11.4 µM]
CC1=C(C(N)=O)C(c2ccccc2)n2nc(-c3ccncc3)nc2N1 (stereo unspecified) -1.99%
CN(CC(=O)O/N=C(\N)c1ccccn1)S(=O)(=O)c1ccccc1 0.421%
Cc1ccc(/C=N/NC(=O)Cn2nccc2C)o1 -1.83%
COc1ccccc1NC(=O)Nc1nnc(-c2ccco2)s1 -1.54%
CCOc1ccc(-c2c[n+](=O)c3c(n2[O-])CCCC3)c(OCC)c1 -13.5%
COc1cccc([C@@H]2Oc3ccc(OC)cc3/C(=N/OC[C@@H](O)COCc3ccco3)[C@@H]2O)c1 5.07% [at 11.4 µM]
COc1ccc(CCNC(=O)C2CCN(S(=O)(=O)c3cccc4nsnc34)CC2)cc1OC -16.1%
N#CCCn1c(=O)c(-c2cccc(C#N)c2)nc2cnc(Oc3ccccc3)nc21 5.63%
COC(=O)C1CSC(C(=O)OC)N1C(=O)Nc1c(C)cccc1C (stereo unspecified) 19.8%
COc1ccc(O[C@H]2C=C[C@@H](c3ccccc3)O[C@H]2CO/N=C(/C)CCC(=O)OC[C@@H]2O[C@H](C#Cc3ccccc3)C=C[C@@H]2Oc2ccc(C)cc2)cc1 11.9% [at 11.4 µM]
CC1(C)C2([N+](=O)[O-])CN3CC1([N+](=O)[O-])CN(C2)C31CCCC1 -6.83%
Cc1c(Cl)cccc1Nc1ccccc1C(=O)O -2.06% [at 25.6 µM]
COc1ccc2nc(NC(=O)CSc3nnc(C)s3)sc2c1 -7.57%
O=C(Cc1ccccc1)N/N=C\c1ccc(Br)o1 9.59%
